# Measured values from PubChem BioAssay (NCATS).
# Values joined by “and” are separate entries in the source; they are usually repeats but may differ in a detail not shown here. Equal values may be shown once. Records with an inconclusive call do not appear. A call without a number means that no potency is given here. Active and inactive are the calls of the source. The call rests on the fitted dose curve; in most records, active means well fitted curve in the direction sought with a large enough effect; inconclusive means small, poorly fitted or top-dose-only effect, or another doubt; inactive means no such curve, though single readings can be large; an effect the other way counts as inactive or inconclusive.
# Columns and labels:
# [1] = P-glycoprotein substrates identified in KB-3-1 adenocarcinoma cell line, qHTS therapeutic library screen (AID 1346986); further: nearly all actives have a fitted effect of over 60% in size;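 further: potency is for cytotoxicity meaning loss of cell viability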
# Summary of the method: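 In 1536-well format, 500 cells/well received pinned compound titrations and were incubated 72 h, 5% CO2. Viability was read by CellTiter-Glo; cytotoxic if AC50 < 10 uM and efficacy >50%.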
# [2] = P-glycoprotein substrates identified in KB-8-5-11 adenocarcinoma cell line, qHTS therapeutic library screen (AID 1346987); further: nearly all actives have a fitted effect of over 65% in size
# Summary of the method: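 Compounds are pinned in dose-response onto KB-8-5-11 cells (500 cells/well, colchicine-free medium) and left 72 h at 37 degree C. CellTiter-Glo luminescence then yields AC50 values.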
# Potency means the concentration at half of the fitted maximal effect.
Compound,Potency [1],Potency [2],outcome [1],outcome [2]
Cc1c(CN2CCN(C(=O)C(C)O)CC2)sc2c(N3CCOCC3)nc(-c3cnc(N)nc3)nc12 (stereo not given),259 nM (active),820 nM (active),–,–
COC(=O)CCc1cc2ccoc2c(OC)c1O[C@@H]1O[C@H](CO)[C@@H](O)[C@H](O)[C@H]1O,inactive,inactive,–,–
N#Cc1c(Oc2ccc(F)c(NC(=O)Cc3cccc(C(F)(F)F)c3)c2)ccc2nc(NC(=O)C3CC3)sc12,6510 nM (active),7310 nM (active),–,–
Nc1ccc(/C=C/C(=O)NCc2cc3cc(-c4ccc(C(=O)N5CCC(F)(F)CC5)cc4)cc(-c4ccc(F)cc4)c3o2)cn1,517 nM (active),5.17 µM (active) and 5.8 µM (active),–,–
C[C@@H]1C[C@H]2O[C@@H]2/C=C\C=C\C(=O)Cc2c(Cl)c(O)cc(O)c2C(=O)O1,2860 nM (active),438 nM (active) and 5.7 µM (active),–,–
O=C1NC(Cc2c[nH]c3ccccc23)C(=O)NC1Cc1cnc[nH]1 (stereo not given),inactive,inactive,–,–
O=C1NC(=O)C(c2cn(-c3ccccc3)nc2-c2ccc(F)cc2)N1 (stereo not given),inactive,inactive,–,–
CC12CCC3c4ccc(O)cc4CCC3C1CC(OC1OC(C(=O)O)C(O)C(O)C1O)C2O (stereo not given),inactive,inactive,–,–
CC(C)(C)NC(=O)[C@@H](c1cccnc1)N(C(=O)c1ccco1)c1ccc(C(C)(C)C)cc1,inactive,inactive,–,–
C=C[C@H]1C(O[C@@H]2O[C@H](CO)[C@@H](O)[C@H](O)[C@H]2O)OC=C2C(=O)N3CCc4c([nH]c5ccccc45)C3CC21 (stereo not given in full),inactive,inactive,–,–
CC1CC(O)/C=C/C(O)C(O)CC(=O)Cc2c(Cl)c(O)cc(O)c2C(=O)O1 (stereo not given),inactive,inactive,–,–
C=C(C(=O)O)C1CCC2(C)CCC(O)C(=C)C2C1 (stereo not given),inactive,inactive,–,–
O=C(OC1C=C(CO)C2C(OC3OC(CO)C(O)C(O)C3O)OC=CC12)c1ccc(O)cc1 (stereo not given),inactive,inactive,–,–
CCOC(=O)C(CCc1ccccc1)NC(C)C(=O)N1C(=O)N(C)CC1C(=O)O (stereo not given),inactive,inactive,–,–
C/C(=C\CCC(C)CCO)C(=O)OC1(C)CCC2C(C(=O)O)=COC(OC3OC(CO)C(O)C(O)C3O)C21 (stereo not given),inactive,inactive,–,–
C[C@@H](O)[C@H](NC(=O)c1ccc(C#Cc2ccc(CN3CCOCC3)cc2)cc1)C(=O)NO,inactive,inactive,–,–
CC1C(OC(=O)c2ccccc2)C(O)C2C(C(=O)O)=COC(OC3OC(CO)C(O)C(O)C3O)C12 (stereo not given),inactive,inactive,–,–
CC(C)CC1NC(=O)C(C)NC(=O)C(CC(C)C)OC(=O)CCCNC1=O (stereo not given),inactive,inactive,–,–
C[C@H](NC(c1cccc2[nH]c(=O)c(=O)[nH]c12)P(=O)(O)O)c1ccc(Br)cc1 (stereo not given in full),inactive,inactive,–,–
CC1(C)CC[C@]2(C(=O)O[C@@H]3O[C@H](CO[C@@H]4O[C@H](CO)[C@@H](O)[C@H](O)[C@H]4O[C@@H]4O[C@H](CO)[C@@H](O)[C@H](O)[C@H]4O)[C@@H](O)[C@H](O[C@@H]4O[C@H](CO)[C@@H](O)[C@H](O)[C@H]4O)[C@H]3O)CC[C@]3(C)C(=CCC4[C@@]5(C)CC[C@@H](O)[C@@](C)(C(=O)O[C@@H]6O[C@H](CO)[C@@H](O)[C@H](O)[C@H]6O)C5CC[C@]43C)[C@@H]2C1 (stereo not given in full),–,–,inactive [at 9.29 µM],inactive [at 9.29 µM]
CC12CCC(=O)C=C1C(O)CC1C2C(O)CC2(C)C1CC[C@]2(O)C(=O)CO (stereo not given in full),–,–,inactive [at 9.29 µM],inactive [at 9.29 µM]
CC(=O)O[C@@H]1[C@@H](OC(=O)/C=C/c2ccccc2)[C@@H](OC(C)=O)[C@H](O[C@H]2[C@@H]3C=CO[C@@H](O[C@@H]4O[C@H](CO)[C@@H](O)[C@H](O)[C@H]4O)[C@@H]3[C@@]3(CO)O[C@@H]23)O[C@H]1C,inactive,inactive,–,–
CC(=O)O[C@H]1[C@@H](O)[C@H](O[C@H]2[C@@H]3C=CO[C@@H](O[C@H]4O[C@@H](CO)[C@H](O)[C@@H](O)[C@@H]4O)[C@@H]3[C@@]3(CO)O[C@@H]23)O[C@@H](C)[C@@H]1OC(=O)/C=C/c1ccccc1,inactive,inactive,–,–
C=C1C(=O)O[C@@H]2C[C@H](C)[C@@]3(O)C=C(C(C)=O)[C@]4(CC3C[C@H]12)C(=O)O[C@H]1C[C@@H](C)C(CCC(C)=O)=CC[C@H]14 (stereo not given in full),inactive,inactive,–,–
CC1CCC23COC(=O)C2=CC(O)CC3C1(C)CCC1=CC(O)OC1=O (stereo not given),inactive,inactive,–,–
